Our source for the binding signal values is article PMC7862700, “An all-to-all approach to the identification of sequence-specific readers for epigenetic DNA modifications on cytosine”.

Holding throughout (assay): DAPPL (digital affinity profiling via proximity ligation, sequencing); 10 mM Tris-HCl pH 7.5, 50 mM NaCl, 1 mM DTT, 4% glycerol, room temperature, 30 min; GST-TFs on glutathione beads, 16-mer random dsDNA library, 0.1% formaldehyde crosslink after washing; high values mean tight binding
The target of assay [1] is T1, FEV (Homo sapiens, UniProt Q99581 1-238).
T1 sequence: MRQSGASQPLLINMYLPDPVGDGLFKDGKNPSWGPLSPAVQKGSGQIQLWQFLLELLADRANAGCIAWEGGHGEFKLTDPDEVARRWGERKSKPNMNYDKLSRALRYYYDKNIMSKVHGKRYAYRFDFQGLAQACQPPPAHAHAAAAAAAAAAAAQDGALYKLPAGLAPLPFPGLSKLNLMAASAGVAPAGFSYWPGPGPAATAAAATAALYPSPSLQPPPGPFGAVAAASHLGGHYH
As to conditions: protein: recombinant; tags: N-terminal GST; dsDNA, one strand shown. The essentials:
(§1)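 Binding signal is defined as a hexamer's read frequency for one factor over its frequency for the tag-only sample. To obtain reads, GST-fused human transcription factors were expressed in yeast, captured on glutathione beads, barcoded with DNA and pooled with that sample. Pools met 200 nmole of a 16-mer random double-stranded DNA library in Tris/NaCl/DTT/glycerol buffer for 30 min at room temperature before washing, 0.1% formaldehyde crosslinking, proximity ligation (BsaI/T4 ligase, 1 h, 37 °C), PCR and Illumina NextSeq500 sequencing.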

For assay [2], the target named is ETV5 (Homo sapiens, UniProt P41161 1-510). As to conditions: protein: recombinant; tags: N-terminal GST; dsDNA, one strand shown. In a few lines: as §1
Assay [3] concerns the target HSF1 (Homo sapiens, UniProt Q00613 1-529). As to conditions: protein: recombinant; tags: N-terminal GST; chain copies: 3; dsDNA, one strand shown. The essentials: as §1
The target in assay [4] is T2, SPIC (Homo sapiens, UniProt Q8N5J4 1-248).
T2 sequence: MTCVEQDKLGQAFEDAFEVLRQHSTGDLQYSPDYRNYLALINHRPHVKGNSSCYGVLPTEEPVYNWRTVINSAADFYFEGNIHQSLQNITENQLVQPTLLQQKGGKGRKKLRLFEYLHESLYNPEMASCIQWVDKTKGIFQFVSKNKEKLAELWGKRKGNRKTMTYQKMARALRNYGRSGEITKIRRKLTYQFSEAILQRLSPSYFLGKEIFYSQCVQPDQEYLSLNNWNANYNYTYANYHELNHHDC
As to conditions: protein: recombinant; tags: N-terminal GST; dsDNA, one strand shown. The essentials: as §1

In assay [5] the target is ELF4 (Homo sapiens, UniProt Q99607 1-663). As to conditions: protein: recombinant; tags: N-terminal GST; dsDNA, one strand shown. In a few lines:
as §1

Assay [6] addresses T3, ELK4 (Homo sapiens, UniProt P28324-2 1-405).
T3 sequence: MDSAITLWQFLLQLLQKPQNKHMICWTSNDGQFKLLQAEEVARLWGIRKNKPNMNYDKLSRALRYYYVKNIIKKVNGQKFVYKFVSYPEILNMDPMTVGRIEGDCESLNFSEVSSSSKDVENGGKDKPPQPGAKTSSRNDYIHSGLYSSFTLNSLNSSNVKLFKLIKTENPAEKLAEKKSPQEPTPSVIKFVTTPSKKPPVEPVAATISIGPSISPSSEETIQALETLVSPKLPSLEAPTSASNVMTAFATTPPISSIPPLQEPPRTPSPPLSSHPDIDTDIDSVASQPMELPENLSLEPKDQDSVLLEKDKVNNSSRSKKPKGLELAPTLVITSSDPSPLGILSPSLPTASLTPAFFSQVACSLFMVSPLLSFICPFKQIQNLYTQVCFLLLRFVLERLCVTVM
As to conditions: protein: recombinant; tags: N-terminal GST; dsDNA, one strand shown. In a few lines: as §1

The target in assay [7] is T4, ETV2 (Homo sapiens, UniProt O00321 1-342).
T4 sequence: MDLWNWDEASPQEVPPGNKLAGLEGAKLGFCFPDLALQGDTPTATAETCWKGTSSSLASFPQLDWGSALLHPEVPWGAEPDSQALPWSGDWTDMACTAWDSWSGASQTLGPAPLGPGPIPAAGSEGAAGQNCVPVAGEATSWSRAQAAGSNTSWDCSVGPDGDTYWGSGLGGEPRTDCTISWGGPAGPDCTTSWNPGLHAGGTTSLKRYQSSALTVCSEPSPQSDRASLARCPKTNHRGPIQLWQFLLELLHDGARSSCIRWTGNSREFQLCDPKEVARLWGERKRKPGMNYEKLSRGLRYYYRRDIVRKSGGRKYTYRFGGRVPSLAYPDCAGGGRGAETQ
As to conditions: protein: recombinant; tags: N-terminal GST; dsDNA, one strand shown. In a few lines: as §1

The target of assay [8] is T5, ELF3 (Homo sapiens, UniProt P78545 1-371).
T5 sequence: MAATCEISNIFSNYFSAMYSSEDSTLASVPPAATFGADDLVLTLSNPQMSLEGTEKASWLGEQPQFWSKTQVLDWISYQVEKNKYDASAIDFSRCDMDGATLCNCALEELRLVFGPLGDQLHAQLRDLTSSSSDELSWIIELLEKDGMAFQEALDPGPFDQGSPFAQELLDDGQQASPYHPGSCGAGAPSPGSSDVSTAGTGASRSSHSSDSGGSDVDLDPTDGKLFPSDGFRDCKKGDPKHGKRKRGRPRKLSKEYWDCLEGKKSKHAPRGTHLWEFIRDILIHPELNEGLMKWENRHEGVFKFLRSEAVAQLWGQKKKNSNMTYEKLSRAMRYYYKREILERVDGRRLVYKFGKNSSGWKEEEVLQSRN
As to conditions: protein: recombinant; tags: N-terminal GST; dsDNA, one strand shown. In a few lines: as §1

Assay [9] addresses CRX (Homo sapiens, UniProt O43186 1-299). As to conditions: protein: recombinant; tags: N-terminal GST; dsDNA, one strand shown. In a few lines: as §1
The target of assay [10] is ETV1 (Homo sapiens, UniProt P50549 1-477). As to conditions: protein: recombinant; tags: N-terminal GST; dsDNA, one strand shown. The essentials:
as §1

For assay [11], the target named is T6, ERF (Homo sapiens, UniProt P50548 1-548).
T6 sequence: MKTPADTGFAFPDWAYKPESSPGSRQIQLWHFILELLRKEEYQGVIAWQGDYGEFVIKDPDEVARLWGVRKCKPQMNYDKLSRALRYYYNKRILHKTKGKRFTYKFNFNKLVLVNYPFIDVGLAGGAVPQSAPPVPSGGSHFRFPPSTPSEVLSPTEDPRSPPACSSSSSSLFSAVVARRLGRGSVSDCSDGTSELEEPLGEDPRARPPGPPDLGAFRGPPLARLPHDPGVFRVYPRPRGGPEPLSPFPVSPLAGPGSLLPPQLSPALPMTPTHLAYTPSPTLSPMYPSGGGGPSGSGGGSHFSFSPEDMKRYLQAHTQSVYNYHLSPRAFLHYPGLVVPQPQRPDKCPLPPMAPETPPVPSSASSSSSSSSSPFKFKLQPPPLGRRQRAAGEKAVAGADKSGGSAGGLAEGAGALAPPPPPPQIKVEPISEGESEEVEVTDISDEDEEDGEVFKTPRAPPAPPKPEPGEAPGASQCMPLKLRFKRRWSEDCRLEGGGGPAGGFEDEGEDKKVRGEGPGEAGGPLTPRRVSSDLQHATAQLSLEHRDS
As to conditions: protein: recombinant; tags: N-terminal GST; dsDNA, one strand shown. In a few lines: as §1

In assay [12] the target is T7, ETV3L (Homo sapiens, UniProt Q6ZN32 1-361).
T7 sequence: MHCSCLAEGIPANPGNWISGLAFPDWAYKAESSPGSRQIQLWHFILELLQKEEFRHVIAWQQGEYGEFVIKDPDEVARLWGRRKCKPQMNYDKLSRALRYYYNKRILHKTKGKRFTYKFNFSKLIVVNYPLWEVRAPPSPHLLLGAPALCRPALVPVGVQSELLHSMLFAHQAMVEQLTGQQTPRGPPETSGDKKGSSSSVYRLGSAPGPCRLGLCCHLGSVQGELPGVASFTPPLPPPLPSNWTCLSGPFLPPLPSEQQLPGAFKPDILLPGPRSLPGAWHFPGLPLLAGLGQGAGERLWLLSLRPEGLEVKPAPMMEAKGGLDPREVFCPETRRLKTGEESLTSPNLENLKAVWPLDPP
As to conditions: protein: recombinant; tags: N-terminal GST; dsDNA, one strand shown. In a few lines: as §1

Assay [13] addresses T8, ETS2 (Homo sapiens, UniProt P15036 1-469).
T8 sequence: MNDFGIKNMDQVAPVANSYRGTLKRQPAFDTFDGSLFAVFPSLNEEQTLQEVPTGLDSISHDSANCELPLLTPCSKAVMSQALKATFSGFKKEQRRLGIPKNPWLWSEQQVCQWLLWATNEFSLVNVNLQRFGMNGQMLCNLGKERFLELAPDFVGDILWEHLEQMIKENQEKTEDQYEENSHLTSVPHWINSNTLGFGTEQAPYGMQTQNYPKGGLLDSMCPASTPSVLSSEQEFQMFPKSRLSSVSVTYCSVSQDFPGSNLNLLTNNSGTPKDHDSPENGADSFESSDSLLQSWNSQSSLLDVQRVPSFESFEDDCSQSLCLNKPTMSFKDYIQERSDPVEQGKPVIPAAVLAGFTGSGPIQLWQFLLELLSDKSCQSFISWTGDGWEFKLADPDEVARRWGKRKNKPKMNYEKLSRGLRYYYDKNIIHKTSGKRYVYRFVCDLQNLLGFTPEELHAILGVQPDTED
As to conditions: protein: recombinant; tags: N-terminal GST; dsDNA, one strand shown. The essentials:
as §1

For assay [14], the target named is T9, SPDEF (Homo sapiens, UniProt O95238 1-335).
T9 sequence: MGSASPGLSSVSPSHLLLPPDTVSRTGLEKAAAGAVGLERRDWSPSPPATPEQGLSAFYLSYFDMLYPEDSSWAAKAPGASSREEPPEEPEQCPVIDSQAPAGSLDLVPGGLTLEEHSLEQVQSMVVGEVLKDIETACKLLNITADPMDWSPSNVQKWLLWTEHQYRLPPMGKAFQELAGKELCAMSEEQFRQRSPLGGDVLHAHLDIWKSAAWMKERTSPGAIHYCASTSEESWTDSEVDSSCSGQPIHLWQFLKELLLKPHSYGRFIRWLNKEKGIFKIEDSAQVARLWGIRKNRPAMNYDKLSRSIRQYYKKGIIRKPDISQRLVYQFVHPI
As to conditions: protein: recombinant; tags: N-terminal GST; dsDNA, one strand shown. In a few lines: as §1

For assay [15], the target named is T10, ETV7 (Homo sapiens, UniProt Q9Y603 1-341).
T10 sequence: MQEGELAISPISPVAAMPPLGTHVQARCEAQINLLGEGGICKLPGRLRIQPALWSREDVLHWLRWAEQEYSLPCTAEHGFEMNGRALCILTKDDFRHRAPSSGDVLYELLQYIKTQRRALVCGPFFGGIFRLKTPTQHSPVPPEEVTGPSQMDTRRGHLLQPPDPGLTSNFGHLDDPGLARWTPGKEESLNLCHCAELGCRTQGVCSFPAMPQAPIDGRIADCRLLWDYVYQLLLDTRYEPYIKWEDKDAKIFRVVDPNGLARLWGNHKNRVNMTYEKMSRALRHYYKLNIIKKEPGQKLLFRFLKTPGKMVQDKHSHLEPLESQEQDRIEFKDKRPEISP
As to conditions: protein: recombinant; tags: N-terminal GST; dsDNA, one strand shown. In a few lines:
as §1

Assay [16] addresses T11, ELF5 (Homo sapiens, UniProt Q9UKW6-2 1-255).
T11 sequence: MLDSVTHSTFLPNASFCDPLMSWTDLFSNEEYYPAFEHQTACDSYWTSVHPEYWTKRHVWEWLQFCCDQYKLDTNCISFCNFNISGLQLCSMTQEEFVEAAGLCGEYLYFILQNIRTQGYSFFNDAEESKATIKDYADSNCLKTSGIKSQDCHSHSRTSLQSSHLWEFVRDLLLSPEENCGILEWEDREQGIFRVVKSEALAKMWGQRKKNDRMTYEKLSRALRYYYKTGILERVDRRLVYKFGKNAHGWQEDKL
As to conditions: protein: recombinant; tags: N-terminal GST; dsDNA, one strand shown. The essentials:
as §1

The target of assay [17] is T12, ETV3 (Homo sapiens, UniProt P41162-2 1-143).
T12 sequence: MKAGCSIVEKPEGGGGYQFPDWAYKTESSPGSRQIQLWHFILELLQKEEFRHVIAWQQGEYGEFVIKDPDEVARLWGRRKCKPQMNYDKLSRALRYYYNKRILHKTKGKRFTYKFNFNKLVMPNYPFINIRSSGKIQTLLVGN
As to conditions: protein: recombinant; tags: N-terminal GST; dsDNA, one strand shown. In a few lines: as §1

Assay [18] concerns the target ETV6 (Homo sapiens, UniProt P41212 1-452). As to conditions: protein: recombinant; tags: N-terminal GST; dsDNA, one strand shown. The essentials: as §1

Chain of ETV1 (P50549 whole entry): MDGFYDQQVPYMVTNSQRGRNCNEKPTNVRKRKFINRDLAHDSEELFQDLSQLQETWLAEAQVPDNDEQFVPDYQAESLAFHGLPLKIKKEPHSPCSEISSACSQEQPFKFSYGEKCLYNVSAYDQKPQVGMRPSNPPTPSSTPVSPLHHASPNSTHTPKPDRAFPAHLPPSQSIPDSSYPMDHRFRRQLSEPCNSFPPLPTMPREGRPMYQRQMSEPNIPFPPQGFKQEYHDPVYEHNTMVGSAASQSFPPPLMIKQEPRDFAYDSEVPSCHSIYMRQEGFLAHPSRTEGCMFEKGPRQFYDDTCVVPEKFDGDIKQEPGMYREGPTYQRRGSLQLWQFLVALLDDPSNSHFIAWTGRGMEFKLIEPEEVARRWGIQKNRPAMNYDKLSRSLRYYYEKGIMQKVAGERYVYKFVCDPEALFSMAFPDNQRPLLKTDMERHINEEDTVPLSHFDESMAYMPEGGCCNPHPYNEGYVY
Chain of ETV6 (P41212 whole entry): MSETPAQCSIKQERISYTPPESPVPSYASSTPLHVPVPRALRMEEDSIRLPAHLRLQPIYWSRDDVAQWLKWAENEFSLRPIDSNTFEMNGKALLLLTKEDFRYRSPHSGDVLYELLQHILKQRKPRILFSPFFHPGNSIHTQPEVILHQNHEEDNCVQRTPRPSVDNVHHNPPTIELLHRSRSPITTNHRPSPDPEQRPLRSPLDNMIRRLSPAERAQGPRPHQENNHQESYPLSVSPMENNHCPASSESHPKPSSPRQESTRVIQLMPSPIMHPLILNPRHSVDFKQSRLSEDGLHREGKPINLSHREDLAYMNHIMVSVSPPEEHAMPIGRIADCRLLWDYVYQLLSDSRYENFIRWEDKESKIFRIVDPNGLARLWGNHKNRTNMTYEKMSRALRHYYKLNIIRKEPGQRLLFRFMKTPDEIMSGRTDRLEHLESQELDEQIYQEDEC
Chain of CRX (O43186 whole entry): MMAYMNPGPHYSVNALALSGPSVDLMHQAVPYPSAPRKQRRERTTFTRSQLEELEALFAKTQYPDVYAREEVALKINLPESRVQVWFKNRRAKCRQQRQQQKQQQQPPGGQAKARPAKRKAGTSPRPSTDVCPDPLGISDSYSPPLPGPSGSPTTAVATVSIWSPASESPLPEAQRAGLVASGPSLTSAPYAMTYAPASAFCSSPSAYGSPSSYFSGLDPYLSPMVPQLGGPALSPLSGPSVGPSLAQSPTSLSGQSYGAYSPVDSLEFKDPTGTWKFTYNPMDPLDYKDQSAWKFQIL
Chain of ETV5 (P41161 whole entry): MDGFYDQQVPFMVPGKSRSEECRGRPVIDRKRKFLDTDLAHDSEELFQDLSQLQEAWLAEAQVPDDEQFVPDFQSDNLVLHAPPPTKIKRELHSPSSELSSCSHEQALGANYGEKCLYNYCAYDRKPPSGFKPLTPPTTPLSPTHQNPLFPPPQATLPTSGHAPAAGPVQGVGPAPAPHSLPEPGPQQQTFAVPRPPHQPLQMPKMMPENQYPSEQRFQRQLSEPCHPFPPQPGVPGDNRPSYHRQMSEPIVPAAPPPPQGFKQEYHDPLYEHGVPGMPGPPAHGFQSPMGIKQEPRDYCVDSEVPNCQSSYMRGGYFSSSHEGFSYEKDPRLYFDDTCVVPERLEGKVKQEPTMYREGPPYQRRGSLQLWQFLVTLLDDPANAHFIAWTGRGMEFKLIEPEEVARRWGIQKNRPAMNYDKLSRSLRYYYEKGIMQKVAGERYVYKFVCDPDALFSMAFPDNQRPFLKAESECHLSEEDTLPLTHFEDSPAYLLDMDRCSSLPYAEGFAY
Chain of HSF1 (Q00613 whole entry): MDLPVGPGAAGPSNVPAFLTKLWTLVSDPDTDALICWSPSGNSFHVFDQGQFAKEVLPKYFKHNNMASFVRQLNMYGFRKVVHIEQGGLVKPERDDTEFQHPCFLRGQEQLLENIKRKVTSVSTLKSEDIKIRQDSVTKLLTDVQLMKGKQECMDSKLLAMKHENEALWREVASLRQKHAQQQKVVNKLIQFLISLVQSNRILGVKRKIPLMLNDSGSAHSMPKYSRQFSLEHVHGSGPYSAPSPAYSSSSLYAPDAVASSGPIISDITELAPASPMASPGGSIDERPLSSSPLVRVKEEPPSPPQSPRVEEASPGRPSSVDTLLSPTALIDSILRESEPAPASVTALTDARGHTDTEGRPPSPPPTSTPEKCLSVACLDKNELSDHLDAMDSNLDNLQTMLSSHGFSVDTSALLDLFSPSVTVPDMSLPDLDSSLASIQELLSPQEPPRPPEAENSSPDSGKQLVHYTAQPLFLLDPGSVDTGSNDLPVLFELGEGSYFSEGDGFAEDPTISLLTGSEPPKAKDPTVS
Chain of ELF4 (Q99607 whole entry): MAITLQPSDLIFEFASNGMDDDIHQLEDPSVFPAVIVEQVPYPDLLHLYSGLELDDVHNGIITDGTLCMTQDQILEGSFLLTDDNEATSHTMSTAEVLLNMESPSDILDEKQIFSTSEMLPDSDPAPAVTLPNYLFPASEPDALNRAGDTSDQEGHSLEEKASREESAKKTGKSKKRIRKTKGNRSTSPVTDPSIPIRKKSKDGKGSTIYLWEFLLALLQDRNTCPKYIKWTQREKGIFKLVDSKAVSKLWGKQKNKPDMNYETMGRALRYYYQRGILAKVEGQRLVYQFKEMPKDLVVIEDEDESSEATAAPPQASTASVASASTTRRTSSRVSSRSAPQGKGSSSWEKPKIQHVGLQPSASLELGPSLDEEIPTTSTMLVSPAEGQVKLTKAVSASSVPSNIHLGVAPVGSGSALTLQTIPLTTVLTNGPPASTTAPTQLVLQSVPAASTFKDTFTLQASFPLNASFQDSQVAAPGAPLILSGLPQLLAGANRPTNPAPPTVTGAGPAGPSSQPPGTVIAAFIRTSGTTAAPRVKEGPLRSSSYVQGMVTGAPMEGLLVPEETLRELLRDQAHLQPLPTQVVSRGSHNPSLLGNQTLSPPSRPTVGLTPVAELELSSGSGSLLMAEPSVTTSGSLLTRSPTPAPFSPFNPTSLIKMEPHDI

TGCTAG: the binding signal in assay [1] is 1.15 fold enrichment (6-mer frequency, TF over GST control); in assay [2], 1.3 fold enrichment (6-mer frequency, TF over GST control); in assay [3], 1.94 fold enrichment (6-mer frequency, TF over GST control); in assay [4] it was 1.17 fold enrichment (6-mer frequency, TF over GST control); in [5], 1.19 fold enrichment (6-mer frequency, TF over GST control); in [6] it was 1.26 fold enrichment (6-mer frequency, TF over GST control). Besides, the binding signal in assay [7] was 1.01 fold enrichment (6-mer frequency, TF over GST control); in [8] it was 1.34 fold enrichment (6-mer frequency, TF over GST control); in [9], 1.21 fold enrichment (6-mer frequency, TF over GST control); in assay [10], 1.17 fold enrichment (6-mer frequency, TF over GST control); in assay [11] it was 1.21 fold enrichment (6-mer frequency, TF over GST control); in assay [12] it was 1.29 fold enrichment (6-mer frequency, TF over GST control). Also, the binding signal was 1.04 fold enrichment (6-mer frequency, TF over GST control) in assay [13]; 1.09 fold enrichment (6-mer frequency, TF over GST control) in assay [14]; 1.16 fold enrichment (6-mer frequency, TF over GST control) in assay [15]; 1.09 fold enrichment (6-mer frequency, TF over GST control) in assay [16]; 1.13 fold enrichment (6-mer frequency, TF over GST control) in assay [17]; 1.05 fold enrichment (6-mer frequency, TF over GST control) in assay [18].
